Bioassay records from PubChem BioAssay.
The list is not random: actives were taken first. Their share in the collection is about 21%.
MRP resist rev = MRP-mediated drug resistance reversal; H69AR cells + 2 uM doxorubicin, CellTiter-Glo, 72 h; differential viability (reversal), % at 10 µM; 85,000 tested, 0.04% active; AID 602;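 active = viability drop by adding the cancer drug above about 55%, with treated viability meeting a 40% cutoff, limit read from the data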;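 also: viability without doxorubicin minus viability with 2 µM doxorubicin for each compound; larger differential means the compound sensitizes cells more to doxorubicin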
CYP2C19 act = activators of human cytochrome P450 2C19; AID 1025; recombinant CYP2C19, luciferin-H EGE luminescence; active compounds read high; 0 = fully inhibited enzyme, 1 = untreated enzyme; 96,000 tested, under 10 active; activation factor at 5 µM;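 active = activation factor of at least 2 at 5 µM in the primary screen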;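 also: 0 = wells with 2.5 mM tranylcypromine and 1 = vehicle-only wells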
MRP-1 activ = activates MRP-1. H69AR cells + doxorubicin, viability rescue, CellTiter-Glo. viability increase, % at 10 µM. 140,000 tested, 0.61% active. AID 799;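 active = viability gain under doxorubicin at or above a set limit, the compound median plus 3 SD, cut at about 4.7% in these data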;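 also: MRP-1 overexpressing cells given doxorubicin 25 µM after compound pretreatment; 18-22 h compound pretreatment then 72 h with doxorubicin before readout; 0% = doxorubicin-only wells and 100% = vehicle-treated cells without doxorubicin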
CYP2C19 inhib = human CYP2C19 inhibition; P33261; CYP2C19 Supersomes, luciferin-H EGE luminescence, 30 min; inhibition, % at 5 µM; 96,000 tested, 21% active; AID 778;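 active = CYP2C19 inhibition above a set limit at 5 µM in the primary screen, cut at about 50% in these data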;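 also: plate controls were negative control wells for no effect and 2.5 mM tranylcypromine positive control for full effect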
CYP2C9 act = activators of human CYP2C9; P11712; recombinant CYP2C9, luciferin-H conversion, luminescence; active compounds read high; factor 1 = untreated enzyme, 0 = blocked; activation factor at 5 µM; 96,000 tested, 1.4% active; AID 1024;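 active = activation factor of 2 or more for CYP2C9 at a 5 µM dose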;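 also: 0 = sulfaphenazole-blocked wells and 1 = vehicle-only wells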
Target sequence (P11712 whole entry, looked up): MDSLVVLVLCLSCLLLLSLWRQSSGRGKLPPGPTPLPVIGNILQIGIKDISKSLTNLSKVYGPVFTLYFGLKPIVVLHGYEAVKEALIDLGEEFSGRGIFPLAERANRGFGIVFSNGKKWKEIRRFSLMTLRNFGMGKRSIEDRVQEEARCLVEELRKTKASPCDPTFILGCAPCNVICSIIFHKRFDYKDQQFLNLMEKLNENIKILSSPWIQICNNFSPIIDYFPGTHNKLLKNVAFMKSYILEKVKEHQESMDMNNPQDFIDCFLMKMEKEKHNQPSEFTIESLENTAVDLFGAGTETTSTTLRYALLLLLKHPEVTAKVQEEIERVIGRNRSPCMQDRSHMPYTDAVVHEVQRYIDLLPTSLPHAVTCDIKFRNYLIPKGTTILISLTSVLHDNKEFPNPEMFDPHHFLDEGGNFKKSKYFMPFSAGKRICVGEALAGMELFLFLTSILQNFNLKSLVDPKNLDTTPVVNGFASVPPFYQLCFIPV
CYP2C9 inh = human CYP2C9 inhibition. inhibition, % at 5 µM. CYP2C9 Supersomes, luciferin-H conversion, luminescence. P11712. AID 777. 96,000 tested, 20% active;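 active = blocking of liver enzyme CYP2C9 beyond about 50% at 5 µM, limit read from the data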
Starred values were filed as active, the others as inactive; . = no result shown.

SMILES	MRP resist rev	CYP2C19 act	MRP-1 activ	CYP2C19 inhib	CYP2C9 act	CYP2C9 inh
CCOc1cc(C(=O)N2CCC3(CC2)OCCO3)cc(OCC)c1OCC	9.9	0.7	-0.8	25.1	0.9	13.8
CCOc1ccc(-n2c(O)c(C=NCCN(CC)CC)c(=O)[nH]c2=O)cc1	-8.5	1	-0.4	2.6	1	4.3
Cc1nn(Cc2ccccc2Cl)c(C)c1C(=O)NC1CCCc2ccccc21 (configuration not stated)	.	.	-0.3	.	.	.
CC(C)(C)OC(=O)c1c(N)n(Cc2ccco2)c2nc3ccccc3nc12	1.3	0.5	-3.5	52.5*	0.2	84.2*
CC(C)Oc1cc(-n2c(=S)[nH]c3ccccc3c2=O)c(Cl)cc1Cl	.	0.1	-2.4	90.2*	0.3	71.5*
O=C(c1cc(-c2ccccc2)nc2ccccc12)N1CCC2(CC1)OCCO2	-3.5	0.4	-1.5	56.6*	0.6	38.2
CC1CN=C(Nc2ccccc2)S1 (configuration not stated)	.	0.8	-1.6	23.8	0.9	6.1
CN(C)C1(CNC(=O)c2ccc(Cl)c(S(=O)(=O)NCc3ccco3)c2)CCCCC1	.	1.1	1.2	-8.1	0.8	21.6
O=C(Nc1cccc(Cl)c1)c1c(O)c2c(n(Cc3ccco3)c1=O)CCCC2	-4.7	1.1	.	-5.6	0.9	12.0
O=C(c1ccc2c(c1)OCO2)N1CCC2(CC1)OCCO2	1.1	0.1	-1.5	88.1*	1	-4.8
C=CCN1C(=O)NC(=O)/C(=C/c2ccoc2)C1=O	.	.	-2.4	.	.	.
CCC1(CCc2ccncc2)C(=O)NC(=O)NC1=O	-7.2	1	1.4	3.9	0.6	42.1
CC1CN=C(Nc2ccc(N(C)C)cc2)S1 (configuration not stated)	3.1	0.4	0.2	56.1*	1	3.1
CN1C(=O)C(=Cc2ccc(N3CCCCCC3)o2)C(=O)N(C)C1=S	.	0.4	-1.3	59.2*	0.8	23.1
CP(=O)(O)CCCN	5.0	0.4	-0.8	61.4*	0.8	24.2
Cc1ccc2c(c1)CC1(CN2C)C(=O)NC(=O)N(c2ccc(C)c(C)c2)C1=O (configuration not stated)	1.8	0.5	-1.5	52.6*	0.1	86.1*
C=C1C2C[C@H](O)C(C)(C)[C@@]2(O)[C@H](O)C[C@]23C[C@@](C)(O)[C@H](CC[C@H]12)[C@H]3OC(C)=O (some centres not stated)	.	.	-0.9	.	.	.
O=C1NC(=O)C(CCc2ccncc2)(C2CCCCC2)C(=O)N1	21.1	0.4	-0.7	64.5*	0.3	69.9*
O/N=C1/C(=C\c2ccccc2)N2CCC1CC2	-36.3	0.2	-2.9	83.3*	0.7	34.7
CCOc1c(P(=S)(N(C)C)N(C)C)c(C)nn1-c1ccccc1	-16.5	0.1	-3.2	88.8*	0.2	78.5*
CN1C(=O)N(C)C(=O)C2(Cc3ccccc3N3CCOCC32)C1=O (configuration not stated)	5.4	0	-1.1	98.1*	1	-2.3
CCOc1ccccc1N1C(=O)NC(=O)/C(=C/c2ccc3c4c(cccc24)CC3)C1=O	.	0.9	-1.6	6.6	4.1*	-306.3
CCOP(=S)(OCC)c1ccc(N(C)C)cc1	-0.8	0.9	-1.2	14.0	0.6	38.2
O=C(Nc1cccc(Cl)c1)c1c(O)c2c(n(Cc3ccccc3)c1=O)CCCC2	.	.	5.6*	.	.	.
CC1(C)CC(=O)C(C=NCCN2CCN(C(=O)Cc3ccc(Cl)cc3)CC2)=C(O)C1	.	0.1	-2.4	90.3*	0.4	63.2*
SMILES	MRP resist rev	CYP2C19 act	MRP-1 activ	CYP2C19 inhib	CYP2C9 act	CYP2C9 inh
CCOC(=O)C1C2NC(=O)N(Cc3ccccc3)C1(C)Oc1c(OC)cccc12 (configuration not stated)	19.5	0.8	-0.9	18.6	0.8	16.0
O/N=C1\CCC2CN(C3CCCCC3)CC2C1 (configuration not stated)	5.3	1.1	0.1	-12.9	0.9	5.8
COc1ccc(/C=C2\C(=N\O)C3CCN2CC3)cc1	8.6	.	-6.0	.	.	.
CCCCn1c(O)c(C=NCCN2CCCCC2)c(=O)[nH]c1=O	1.2	1.1	-1.3	-12.8	1.1	-12.6
CC(=O)c1c(C)[nH]c(C(=O)N2CCC3(CC2)OCCO3)c1C	.	0.5	-2.5	54.2*	1	-0.8
CN(C)c1ccc(P(=S)(N(C)C)N(C)C)cc1	16.2	0	-0.1	95.4*	0.9	5.3
Cc1ccc2c(c1)CC1(CN2C)C(=O)NC(=O)N(c2cccc(C)c2C)C1=O (configuration not stated)	-8.2	0.9	-1.5	5.4	0.8	17.7
